Compound activity deposited in PubChem by several laboratories.
A selection: hits, their analogues and other compounds. The true share with any hit is near 4.1%.
ssDAF12 agonist = S. stercoralis DAF-12 nuclear receptor activators, primary screen, cell-based, luminescence, HEK293, GRIP1 co-expression, lit1-tk-luc. Nuclear hormone receptor DAF-12 (Strongyloides stercoralis). HEK293 ssDAF-12/GRIP1 lit1-tk-luc reporter; % of 3 µM dafachronic acid response. activation, % at 6.8 µM. actives 1% (n = 370,000). AID 652126, 2013;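 active = activation above the mean over all tested compounds plus 3 SD, cut at about 0.9% in these data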;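 note: 0% = DMSO-only wells and 100% = 3 µM delta7-dafachronic acid wells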
hcDAF-12 act = H. contortus DAF-12 nuclear receptor activators, primary screen, cell-based, luminescence, HEK293, lit1-tk-luc reporter. activation, % at 6.8 µM. actives 1.4% (n = 370,000). HEK293 hcDAF-12 lit1-tk-luc reporter; 0% DMSO, 100% Δ7-dafachronic acid;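 active = activation above the mean of all tested compounds plus 3 SD, cut at about 5.5% in these data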;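 note: 100% = response to 3 µM Δ7-dafachronic acid high control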
hgDAF12 agonist = H. glycines DAF-12 receptor agonists, primary screen, cell-based, luminescence, HEK293, GAL4 fusion, UAS-luciferase. Nuclear hormone receptor DAF-12 (Heterodera glycines), GAL4 fusion. AID 687014, 2013. HEK293 GAL4-hgDAF12 UAS-luciferase reporter, agonist luminescence; normalized to butyrate control. actives 1.8% (n = 370,000). activation, % at 6.8 µM;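 active = activation above a cutoff set at the mean of all screened compounds plus 3 SD, cut at about 10% in these data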;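 note: 0% = DMSO wells and 100% = sodium butyrate wells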
DAX1 inh-1 = DAX1 (NR0B1) inhibitors, primary screen, cell-based, HEK293, Gal4-DAX1, luciferase luminescence; Nuclear receptor subfamily 0 group B member 1 (Homo sapiens), P51843; HEK293 Gal4-DAX1 luciferase reporter; inhibition, % at 6.75 µM; actives 0.99% (n = 340,000);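 active = inhibition above the mean over all tested compounds plus 3 SD, cut at about 4.2% in these data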;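 note: 0% = DAX1-transfected cells with DMSO and 100% = empty-vector control cells with DMSO; inhibition shows as a rise in luminescence from relieved DAX1 repression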
DAX1 inh-2 = DAX1 (NR0B1) inhibitors on StAR promoter, primary screen, cell-based, luminescence, SF-1 (NR5A1), full-length DAX-1; HEK293T StAR-luciferase reporter, SF-1/DAX-1 repression relief; inhibition, % at 6.8 µM; actives 1.1% (n = 370,000);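 active = inhibition above the mean over all tested compounds plus 3 SD, cut at about 3.6% in these data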;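 note: 0% = DAX-1 cells with DMSO and 100% = cells lacking DAX-1 with DMSO; higher inhibition means more luminescence from relief of DAX-1 repression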
PolyA inhibitor = polyadenylation inhibitors in yeast reporter cells, primary screen, luminescence, S. cerevisiae. S. cerevisiae SKY197-pL101 polyadenylation reporter, beta-gal luminescence; efflux-impaired pdr1/pdr3 knockout yeast; score 100 = 6 SD above DMSO. activity score, % at 12 µM. actives 0.02% (n = 300,000). AID 1875, 2009;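 active = lowest replicate activity score at least 50, where 100 means six control SD above control mean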;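 note: yeast exposed to compound for 9 h at 30 °C; higher score means more reporter readthrough which indicates perturbed polyadenylation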
DAX1 conf = DAX1 (NR0B1) inhibitors relieving SF-1 repression, confirmation, cell-based, luminescence, HEK293T, full-length DAX-1, SF-1 activated StAR promoter. shares compounds with DAX1 inh-2. HEK293T StAR-promoter luciferase reporter, SF-1/DAX-1 repression. inhibition, % at 6.8 µM. actives 87% (n = 2,400). AID 652134, 2013;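 active = inhibition above the average of every tested compound plus 3 SD, cut at about 3.8% in these data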;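 note: 0% = DAX-1 cells with DMSO and 100% = no DAX-1 control cells with DMSO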
Target sequence (P51843 whole entry, looked up): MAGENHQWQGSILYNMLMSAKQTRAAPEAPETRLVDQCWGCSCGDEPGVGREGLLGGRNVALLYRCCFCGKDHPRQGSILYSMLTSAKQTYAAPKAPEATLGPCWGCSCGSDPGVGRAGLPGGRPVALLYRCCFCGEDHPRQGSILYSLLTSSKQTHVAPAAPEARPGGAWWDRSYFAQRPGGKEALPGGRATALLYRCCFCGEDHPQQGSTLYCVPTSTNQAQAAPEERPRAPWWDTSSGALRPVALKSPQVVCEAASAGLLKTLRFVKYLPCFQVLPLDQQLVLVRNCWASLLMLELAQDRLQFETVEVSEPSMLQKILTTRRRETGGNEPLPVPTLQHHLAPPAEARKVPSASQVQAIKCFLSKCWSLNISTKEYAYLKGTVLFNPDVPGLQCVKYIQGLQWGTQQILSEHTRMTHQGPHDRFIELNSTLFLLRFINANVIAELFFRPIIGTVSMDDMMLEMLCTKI
SF1 mutant ctr = StAR reporter signal changes without DAX1, counter-screen for DAX1 inhibitor project, cell-based, luminescence, AF-2 mutant SF-1, transactivation. inhibition, % at 6.8 µM. shares compounds with DAX1 inh-2. HEK293 StAR-luciferase, SF-1 AF2 mutant. actives 78% (n = 2,400);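 active = inhibition above the mean of all tested compounds plus 3 SD, cut at about 3% in these data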;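 note: 0% = DAX-1 transfected cells with DMSO and 100% = cells without DAX-1 with DMSO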
LXRb hcDAF ctr = LXR agonists, Gal4 luciferase reporter, confirmation, counter-screen for hcDAF-12 agonist project, cell-based, luminescence, HEK293, H. contortus campaign. shares compounds with hcDAF-12 act. HEK293 Gal4-LXR tk-luc reporter, 24 h; normalized: DMSO 0%, positive control 100%. activation, % at 6.8 µM. 3,400 tested, under 10 active. AID 743027, 2013;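 active = mean percent activation of the reporter above a cutoff set as the average over tested compounds plus their standard deviation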
hcDAF12 ag = H. contortus DAF-12 receptor agonists, confirmation, cell-based, luminescence, HEK293, lit1-tk-luc, triplicate. shares compounds with hcDAF-12 act. HEK293 hcDAF-12 lit1-tk-luc reporter; % of Δ7-dafachronic acid response. activation, % at 6.8 µM. actives 61% (n = 3,400);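 active = mean activation across triplicate tests above the threshold derived from the earlier primary screen, cut at about 5.5% in these data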;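 note: 0% = DMSO only wells and 100% = 3 µM Δ7-dafachronic acid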
hgDAF12 ag = H. glycines DAF-12 receptor agonists, confirmation, cell-based, luminescence, HEK293, GAL4-LBD fusion | activation, % at 6.8 µM | AID 743050, 2013 | shares compounds with hgDAF12 agonist | HEK293 GAL4-hgDAF12 luciferase reporter, agonist mode; percent of butyrate response | actives 80% (n = 3,300);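 active = mean activation over triplicate wells above the hit cutoff derived from the earlier primary screen, cut at about 11% in these data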;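 note: 0% = DMSO low control and 100% = 2 mM sodium butyrate high control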
LXR ag 2 = LXR agonists, Gal4 luciferase reporter, confirmation, counter-screen for hgDAF-12 agonist project, cell-based, luminescence, HEK293, H. glycines campaign | activation, % at 6.8 µM | shares compounds with hgDAF12 agonist | AID 743051, 2013 | 3,300 tested, under 10 active | 24 h;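 active = mean activation of the triplicate above a set limit carried over from the primary screen, none filed active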
* = called active by the depositor; / = no result given.

SMILES | ssDAF12 agonist | hcDAF-12 act | hgDAF12 agonist | DAX1 inh-1 | DAX1 inh-2 | PolyA inhibitor | DAX1 conf | SF1 mutant ctr | hgDAF12 ag | LXR ag 2 | others
CC(C)C(=O)Nc1ccc2nn(-c3ccccc3)nc2c1 | 1.0* | 8.8* | 22* | 1 | 12* | -6 | 13* | 7.3* | 19* | 1 | LXRb hcDAF ctr=2;hcDAF12 ag=8.4*
COc1ccc(C(=O)Nc2ccc3c(c2)OCCO3)cc1 | 1.4* | 5.8* | 15* | -1 | 4.7* | / | 14* | 5.2* | 15* | 1
C/C(=N\NC(=O)c1nnn(-c2nonc2N)c1-c1ccccc1)c1cccnc1 | -1 | 1 | 3 | 1 | 0 | / | / | / | / | /
CC1CCN(c2nc3ccc(C(=O)NCCCN4CCCCC4C)cc3s2)CC1 (stereo not given) | 1.6* | 4 | 15* | -2 | 7.2* | 0 | 12* | 7.1* | 15* | 1
Cc1ccc2nc(-c3ccc(F)cc3)c(Cc3ccccc3C(F)(F)F)n2c1 | 1.7* | 5 | 14* | / | 4.7* | / | 2 | 4.6* | 6 | 0
CC(=O)/C(N=Nc1ccc(C(=O)O)cc1[N+](=O)[O-])=C(\C)O | -1 | -1 | 0 | 0 | 1 | -8 | / | / | / | /
COc1cccc(NC(=O)Cn2c(=O)oc3ccccc32)c1 | -1 | -2 | 1 | 0 | 0 | 1 | / | / | / | /
CC1CC1C(=O)N1CCC(Oc2cccnc2)CC1 (stereo not given) | -2 | -3 | -5 | / | 0 | / | / | / | / | /
CC1=Nc2ccccc2N=C(N)C1c1ccccc1 (stereo not given) | 1.5* | 7.4* | 18* | 1 | 5.1* | -15 | 3.7* | 4.3* | 13* | 0 | LXRb hcDAF ctr=0;hcDAF12 ag=3
O=C(NC1CCC1)O[C@H]1CC[C@@]23CCCN2C(=O)CCC[C@H]3C1 | -2 | -2 | 3 | / | / | / | / | / | / | /
